Data published in publication PMC7826789 (International Journal of Molecular Sciences, 2021).

Key:
Conditions in all cases: Compound Concentration (nM):1000
[1] = system: FGFR3
[2] = system: FGFR4
[3] = system: FGR
[4] = system: FLT1
[5] = system: FLT3(D835H)
[6] = system: FLT3(D835V)
[7] = system: FLT3(D835Y)
[8] = system: FLT3(ITD)
[9] = system: FLT3(ITD,D835V)
[10] = system: FLT3(ITD,F691L)
[11] = system: FLT3(K663Q)
[12] = system: FLT3(N841I)
[13] = system: FLT3(R834Q)
[14] = system: FLT3-autoinhibited
[15] = system: FLT3
[16] = system: FLT4
[17] = system: FRK
[18] = system: FYN
[19] = system: GAK
[20] = system: T1, GCN2(Kin.Dom.2,S808G)
T1 construct: gene EIF2AK4
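Further: KINOMEscan scanMAX binding as percent activity remaining versus control; lower means stronger binding.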

## CC(C)COC(=O)c1ccc2c(c1)/C(=C/Nc1ccc(S(N)(=O)=O)cc1)C(=O)N2 [GW416981X]
[1]
  Percent Control: 100%
[2]
  Percent Control: 100%
[3]
  Percent Control: 99%
[4]
  Percent Control: 83%
[5]
  Percent Control: 1.6%
[6]
  Percent Control: 0%
[7]
  Percent Control: 1.1%
[8]
  Percent Control: 3%
[9]
  Percent Control: 0%
[10]
  Percent Control: 0%
[11]
  Percent Control: 42%
[12]
  Percent Control: 11%
[13]
  Percent Control: 18%
[14]
  Percent Control: 45%
[15]
  Percent Control: 42%
[16]
  Percent Control: 100%
[17]
  Percent Control: 100%
[18]
  Percent Control: 98%
[19]
  Percent Control: 40%
[20]
  Percent Control: 96%

## COc1ccc2cc(-c3c(-c4ccncc4)nc(-c4ccc(S(C)(=O)=O)cc4C)n3C)ccc2c1 [SB-633825]
[1]
  Percent Control: 76%
[2]
  Percent Control: 85%
[3]
  Percent Control: 63%
[4]
  Percent Control: 100%
[5]
  Percent Control: 79%
[6]
  Percent Control: 74%
[7]
  Percent Control: 99%
[8]
  Percent Control: 100%
[9]
  Percent Control: 80%
[10]
  Percent Control: 81%
[11]
  Percent Control: 93%
[12]
  Percent Control: 96%
[13]
  Percent Control: 95%
[14]
  Percent Control: 100%
[15]
  Percent Control: 92%
[16]
  Percent Control: 54%
[17]
  Percent Control: 76%
[18]
  Percent Control: 78%
[19]
  Percent Control: 59%
[20]
  Percent Control: 100%

## Cl.c1ccc(Cc2nc3ccc(Nc4ncnc5ccccc45)cc3[nH]2)cc1 [GR269666A]
[1]
  Percent Control: 100%
[2]
  Percent Control: 100%
[3]
  Percent Control: 100%
[4]
  Percent Control: 100%
[5]
  Percent Control: 100%
[6]
  Percent Control: 83%
[7]
  Percent Control: 97%
[8]
  Percent Control: 100%
[9]
  Percent Control: 100%
[10]
  Percent Control: 100%
[11]
  Percent Control: 90%
[12]
  Percent Control: 100%
[13]
  Percent Control: 100%
[14]
  Percent Control: 86%
[15]
  Percent Control: 72%
[16]
  Percent Control: 100%
[17]
  Percent Control: 100%
[18]
  Percent Control: 100%
[19]
  Percent Control: 100%
[20]
  Percent Control: 100%

## O=C(Nc1n[nH]c2nc(-c3ccc(O)cc3)c(Br)cc12)C1CC1 [SB-725317]
[1]
  Percent Control: 100%
[2]
  Percent Control: 100%
[3]
  Percent Control: 100%
[4]
  Percent Control: 89%
[5]
  Percent Control: 29%
[6]
  Percent Control: 2.9%
[7]
  Percent Control: 33%
[8]
  Percent Control: 68%
[9]
  Percent Control: 35%
[10]
  Percent Control: 37%
[11]
  Percent Control: 66%
[12]
  Percent Control: 100%
[13]
  Percent Control: 72%
[14]
  Percent Control: 96%
[15]
  Percent Control: 64%
[16]
  Percent Control: 84%
[17]
  Percent Control: 100%
[18]
  Percent Control: 100%
[19]
  Percent Control: 81%
[20]
  Percent Control: 96%

## Cl.O=C(O[C@H]1CN[C@H](C#Cc2cc3ncnc(Nc4ccc5c(cnn5Cc5ccccc5)c4)c3s2)C1)N1CCOCC1 [GSK200398A]
[1]
  Percent Control: 100%
[2]
  Percent Control: 89%
[3]
  Percent Control: 96%
[4]
  Percent Control: 99%
[5]
  Percent Control: 96%
[6]
  Percent Control: 87%
[7]
  Percent Control: 89%
[8]
  Percent Control: 98%
[9]
  Percent Control: 88%
[10]
  Percent Control: 92%
[11]
  Percent Control: 66%
[12]
  Percent Control: 100%
[13]
  Percent Control: 92%
[14]
  Percent Control: 89%
[15]
  Percent Control: 77%
[16]
  Percent Control: 100%
[17]
  Percent Control: 90%
[18]
  Percent Control: 81%
[19]
  Percent Control: 88%
[20]
  Percent Control: 44%

## COc1cc(C=NNc2ncnc3c2cnn3-c2ccccc2)ccc1O [GW513184X]
[1]
  Percent Control: 100%
[2]
  Percent Control: 100%
[3]
  Percent Control: 80%
[4]
  Percent Control: 100%
[5]
  Percent Control: 12%
[6]
  Percent Control: 3%
[7]
  Percent Control: 9.4%
[8]
  Percent Control: 30%
[9]
  Percent Control: 16%
[10]
  Percent Control: 46%
[11]
  Percent Control: 63%
[12]
  Percent Control: 27%
[13]
  Percent Control: 72%
[14]
  Percent Control: 100%
[15]
  Percent Control: 34%
[16]
  Percent Control: 97%
[17]
  Percent Control: 100%
[18]
  Percent Control: 90%
[19]
  Percent Control: 100%
[20]
  Percent Control: 49%

## O=C1Nc2ccc(C(=O)c3ccco3)cc2C1=Cc1cc(Cl)c(O)c(Cl)c1 [GW406108X]
[1]
  Percent Control: 78%
[2]
  Percent Control: 100%
[3]
  Percent Control: 81%
[4]
  Percent Control: 57%
[5]
  Percent Control: 18%
[6]
  Percent Control: 2.2%
[7]
  Percent Control: 15%
[8]
  Percent Control: 47%
[9]
  Percent Control: 12%
[10]
  Percent Control: 29%
[11]
  Percent Control: 83%
[12]
  Percent Control: 54%
[13]
  Percent Control: 73%
[14]
  Percent Control: 84%
[15]
  Percent Control: 71%
[16]
  Percent Control: 100%
[17]
  Percent Control: 100%
[18]
  Percent Control: 92%
[19]
  Percent Control: 5.9%
[20]
  Percent Control: 71%

## COc1cccc(-n2ncc3c(N/N=C/c4ccncc4)ncnc32)c1 [GW784752X]
[1]
  Percent Control: 100%
[2]
  Percent Control: 100%
[3]
  Percent Control: 72%
[4]
  Percent Control: 100%
[5]
  Percent Control: 22%
[6]
  Percent Control: 4%
[7]
  Percent Control: 48%
[8]
  Percent Control: 67%
[9]
  Percent Control: 10%
[10]
  Percent Control: 55%
[11]
  Percent Control: 75%
[12]
  Percent Control: 36%
[13]
  Percent Control: 77%
[14]
  Percent Control: 85%
[15]
  Percent Control: 76%
[16]
  Percent Control: 100%
[17]
  Percent Control: 100%
[18]
  Percent Control: 75%
[19]
  Percent Control: 48%
[20]
  Percent Control: 65%

## COC(=O)Nc1nc2ccc(Oc3ccc(NC(=O)Nc4cc(C(F)(F)F)ccc4F)cc3)cc2s1.Cl [GW693917A]
[1]
  Percent Control: 70%
[2]
  Percent Control: 91%
[3]
  Percent Control: 71%
[4]
  Percent Control: 3%
[5]
  Percent Control: 2.3%
[6]
  Percent Control: 13%
[7]
  Percent Control: 24%
[8]
  Percent Control: 4.3%
[9]
  Percent Control: 83%
[10]
  Percent Control: 44%
[11]
  Percent Control: 1%
[12]
  Percent Control: 89%
[13]
  Percent Control: 11%
[14]
  Percent Control: 65%
[15]
  Percent Control: 2.4%
[16]
  Percent Control: 2.4%
[17]
  Percent Control: 15%
[18]
  Percent Control: 52%
[19]
  Percent Control: 97%
[20]
  Percent Control: 100%
